Reference: the supplement of paper PMC11732987, “Enantioselective OTUD7B fragment discovery through chemoproteomics screening and high-throughput optimisation” (Communications Chemistry, 2025)

Legend:
Assay in all cases: log2 ratio of Biotin-Ahx-Ub-VS probe labelling (fragment/DMSO); higher = less target engagement (more negative = stronger competition), active = hit call of the paper (q ≤ 0.05, log2 ratio ≤ -1)
Details in all cases: compound concentration: 200 uM; treatment time: 3 h
USP34 = USP34 (UniProt Q70CQ2)
How it was run: (§1)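 Each value is an average log2 ratio of fragment to vehicle, tested by unpaired t-test. The underlying Spectronaut label-free quantities were global-median-normalised, and only proteins with ≥2 unique peptides were included. Triplicate HEK293T lysate samples (495 µg) were exposed to fragment at 200 µM or vehicle for 3 h, then to Biotin-Ahx-Ub-VS at 0.5 µM final for 1 h, before NeutrAvidin enrichment of labelled DUBs, LysC and trypsin digestion, and diaPASEF LC-MS/MS.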

USP36 = target: T1, USP36 (UniProt Q9P275)
T1 sequence (whole entry): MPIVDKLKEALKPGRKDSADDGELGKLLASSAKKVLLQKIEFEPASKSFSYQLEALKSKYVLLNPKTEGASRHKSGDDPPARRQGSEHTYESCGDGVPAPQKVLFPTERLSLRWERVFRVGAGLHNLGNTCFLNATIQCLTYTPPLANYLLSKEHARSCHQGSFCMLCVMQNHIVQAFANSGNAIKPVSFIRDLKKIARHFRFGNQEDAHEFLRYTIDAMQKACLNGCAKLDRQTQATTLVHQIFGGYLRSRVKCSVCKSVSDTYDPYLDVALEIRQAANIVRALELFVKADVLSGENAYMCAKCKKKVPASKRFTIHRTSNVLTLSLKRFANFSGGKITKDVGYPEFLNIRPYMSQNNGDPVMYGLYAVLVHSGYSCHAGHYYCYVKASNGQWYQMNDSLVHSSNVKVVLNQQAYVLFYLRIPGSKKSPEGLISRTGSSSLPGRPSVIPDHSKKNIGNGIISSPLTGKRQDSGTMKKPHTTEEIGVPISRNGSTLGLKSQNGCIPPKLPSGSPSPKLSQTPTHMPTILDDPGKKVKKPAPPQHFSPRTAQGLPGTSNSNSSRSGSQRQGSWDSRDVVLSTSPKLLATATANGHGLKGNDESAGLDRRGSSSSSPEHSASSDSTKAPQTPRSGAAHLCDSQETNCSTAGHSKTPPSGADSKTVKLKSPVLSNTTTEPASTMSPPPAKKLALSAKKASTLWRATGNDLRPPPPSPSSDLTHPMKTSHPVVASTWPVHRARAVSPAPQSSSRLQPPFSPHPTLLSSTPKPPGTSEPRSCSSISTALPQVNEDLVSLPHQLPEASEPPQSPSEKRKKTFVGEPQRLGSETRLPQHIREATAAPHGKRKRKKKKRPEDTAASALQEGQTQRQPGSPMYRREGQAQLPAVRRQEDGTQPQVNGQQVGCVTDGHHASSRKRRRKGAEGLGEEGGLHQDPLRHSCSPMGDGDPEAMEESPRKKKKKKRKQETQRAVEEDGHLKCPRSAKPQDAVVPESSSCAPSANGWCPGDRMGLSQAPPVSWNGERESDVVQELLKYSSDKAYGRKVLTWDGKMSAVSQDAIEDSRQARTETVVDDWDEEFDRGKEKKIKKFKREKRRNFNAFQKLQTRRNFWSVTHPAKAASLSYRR
How it was run: as §1

USP38 = target: T2, USP38 (UniProt Q8NB14)
T2 sequence (whole entry): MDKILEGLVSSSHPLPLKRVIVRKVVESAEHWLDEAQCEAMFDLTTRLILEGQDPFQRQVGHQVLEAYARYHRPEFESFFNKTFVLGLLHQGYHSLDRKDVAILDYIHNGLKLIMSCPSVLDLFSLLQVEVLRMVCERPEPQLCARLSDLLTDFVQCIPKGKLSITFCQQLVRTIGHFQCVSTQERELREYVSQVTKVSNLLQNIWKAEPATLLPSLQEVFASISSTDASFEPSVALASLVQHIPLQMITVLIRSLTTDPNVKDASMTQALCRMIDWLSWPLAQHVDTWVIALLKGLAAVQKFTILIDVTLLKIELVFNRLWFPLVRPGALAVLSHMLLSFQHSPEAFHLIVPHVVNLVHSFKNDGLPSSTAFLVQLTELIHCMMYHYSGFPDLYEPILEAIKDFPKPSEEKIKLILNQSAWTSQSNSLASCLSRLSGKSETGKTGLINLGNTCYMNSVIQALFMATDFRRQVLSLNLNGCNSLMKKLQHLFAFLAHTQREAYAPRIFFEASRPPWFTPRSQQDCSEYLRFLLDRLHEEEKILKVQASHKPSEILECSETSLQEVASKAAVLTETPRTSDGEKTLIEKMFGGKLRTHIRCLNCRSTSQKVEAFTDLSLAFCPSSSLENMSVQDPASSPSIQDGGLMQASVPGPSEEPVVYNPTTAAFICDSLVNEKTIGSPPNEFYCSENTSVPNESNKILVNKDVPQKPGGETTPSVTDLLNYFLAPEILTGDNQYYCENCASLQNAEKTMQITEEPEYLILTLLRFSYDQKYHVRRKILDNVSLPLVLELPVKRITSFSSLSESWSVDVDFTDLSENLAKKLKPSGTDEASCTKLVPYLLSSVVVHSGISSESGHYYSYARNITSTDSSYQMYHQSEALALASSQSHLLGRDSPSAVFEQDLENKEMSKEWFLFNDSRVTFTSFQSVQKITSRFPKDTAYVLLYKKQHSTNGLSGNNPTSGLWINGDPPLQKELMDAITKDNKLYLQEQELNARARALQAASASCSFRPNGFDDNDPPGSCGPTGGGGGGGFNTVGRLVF
How it was run: as §1

USP39 = target: T3, USP39 (UniProt Q53GS9)
T3 sequence (whole entry): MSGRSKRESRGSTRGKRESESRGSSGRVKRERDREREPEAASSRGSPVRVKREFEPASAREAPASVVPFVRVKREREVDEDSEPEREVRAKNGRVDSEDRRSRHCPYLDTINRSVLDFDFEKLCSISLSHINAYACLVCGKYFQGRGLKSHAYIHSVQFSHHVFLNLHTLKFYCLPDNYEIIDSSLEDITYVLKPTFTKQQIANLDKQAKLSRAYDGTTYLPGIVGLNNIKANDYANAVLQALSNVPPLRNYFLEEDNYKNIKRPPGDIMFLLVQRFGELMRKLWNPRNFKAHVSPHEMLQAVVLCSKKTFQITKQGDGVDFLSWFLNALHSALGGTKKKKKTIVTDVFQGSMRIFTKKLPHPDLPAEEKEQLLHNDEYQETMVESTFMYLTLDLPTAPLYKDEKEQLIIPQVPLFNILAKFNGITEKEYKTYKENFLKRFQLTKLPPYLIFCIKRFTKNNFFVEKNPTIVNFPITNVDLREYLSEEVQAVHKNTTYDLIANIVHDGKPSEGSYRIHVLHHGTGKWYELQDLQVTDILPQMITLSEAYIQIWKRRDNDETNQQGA
How it was run: as §1

USP4 = target: T4, USP4 (UniProt Q13107)
T4 sequence (whole entry): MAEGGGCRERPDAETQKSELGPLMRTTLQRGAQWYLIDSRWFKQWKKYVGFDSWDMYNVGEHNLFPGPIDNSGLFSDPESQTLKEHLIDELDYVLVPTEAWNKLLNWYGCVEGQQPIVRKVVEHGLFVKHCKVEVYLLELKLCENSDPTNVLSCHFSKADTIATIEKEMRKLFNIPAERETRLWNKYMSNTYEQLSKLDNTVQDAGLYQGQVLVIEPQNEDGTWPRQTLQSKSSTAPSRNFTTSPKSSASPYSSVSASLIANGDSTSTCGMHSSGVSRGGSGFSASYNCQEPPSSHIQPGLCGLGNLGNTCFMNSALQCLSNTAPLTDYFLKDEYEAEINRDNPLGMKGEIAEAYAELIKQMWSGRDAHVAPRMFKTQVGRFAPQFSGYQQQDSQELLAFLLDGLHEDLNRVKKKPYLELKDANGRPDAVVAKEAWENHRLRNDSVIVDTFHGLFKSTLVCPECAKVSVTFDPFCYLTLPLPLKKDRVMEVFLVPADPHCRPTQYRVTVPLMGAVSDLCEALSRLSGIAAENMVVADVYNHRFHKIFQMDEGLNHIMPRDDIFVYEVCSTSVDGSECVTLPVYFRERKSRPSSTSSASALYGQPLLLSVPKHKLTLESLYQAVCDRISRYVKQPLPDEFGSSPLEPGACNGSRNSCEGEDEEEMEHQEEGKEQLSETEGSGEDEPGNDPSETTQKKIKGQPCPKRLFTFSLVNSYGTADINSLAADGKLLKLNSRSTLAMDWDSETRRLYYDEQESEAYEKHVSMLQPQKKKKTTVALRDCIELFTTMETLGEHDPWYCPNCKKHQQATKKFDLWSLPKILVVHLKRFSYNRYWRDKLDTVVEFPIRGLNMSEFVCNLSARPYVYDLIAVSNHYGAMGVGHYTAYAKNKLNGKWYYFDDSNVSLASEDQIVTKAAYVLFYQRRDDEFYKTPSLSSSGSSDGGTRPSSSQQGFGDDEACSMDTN
How it was run: as §1

Measured: log2 ratio of Biotin-Ahx-Ub-VS probe labelling

Sequence of USP34 (Q70CQ2 whole entry, the tested form may be a part): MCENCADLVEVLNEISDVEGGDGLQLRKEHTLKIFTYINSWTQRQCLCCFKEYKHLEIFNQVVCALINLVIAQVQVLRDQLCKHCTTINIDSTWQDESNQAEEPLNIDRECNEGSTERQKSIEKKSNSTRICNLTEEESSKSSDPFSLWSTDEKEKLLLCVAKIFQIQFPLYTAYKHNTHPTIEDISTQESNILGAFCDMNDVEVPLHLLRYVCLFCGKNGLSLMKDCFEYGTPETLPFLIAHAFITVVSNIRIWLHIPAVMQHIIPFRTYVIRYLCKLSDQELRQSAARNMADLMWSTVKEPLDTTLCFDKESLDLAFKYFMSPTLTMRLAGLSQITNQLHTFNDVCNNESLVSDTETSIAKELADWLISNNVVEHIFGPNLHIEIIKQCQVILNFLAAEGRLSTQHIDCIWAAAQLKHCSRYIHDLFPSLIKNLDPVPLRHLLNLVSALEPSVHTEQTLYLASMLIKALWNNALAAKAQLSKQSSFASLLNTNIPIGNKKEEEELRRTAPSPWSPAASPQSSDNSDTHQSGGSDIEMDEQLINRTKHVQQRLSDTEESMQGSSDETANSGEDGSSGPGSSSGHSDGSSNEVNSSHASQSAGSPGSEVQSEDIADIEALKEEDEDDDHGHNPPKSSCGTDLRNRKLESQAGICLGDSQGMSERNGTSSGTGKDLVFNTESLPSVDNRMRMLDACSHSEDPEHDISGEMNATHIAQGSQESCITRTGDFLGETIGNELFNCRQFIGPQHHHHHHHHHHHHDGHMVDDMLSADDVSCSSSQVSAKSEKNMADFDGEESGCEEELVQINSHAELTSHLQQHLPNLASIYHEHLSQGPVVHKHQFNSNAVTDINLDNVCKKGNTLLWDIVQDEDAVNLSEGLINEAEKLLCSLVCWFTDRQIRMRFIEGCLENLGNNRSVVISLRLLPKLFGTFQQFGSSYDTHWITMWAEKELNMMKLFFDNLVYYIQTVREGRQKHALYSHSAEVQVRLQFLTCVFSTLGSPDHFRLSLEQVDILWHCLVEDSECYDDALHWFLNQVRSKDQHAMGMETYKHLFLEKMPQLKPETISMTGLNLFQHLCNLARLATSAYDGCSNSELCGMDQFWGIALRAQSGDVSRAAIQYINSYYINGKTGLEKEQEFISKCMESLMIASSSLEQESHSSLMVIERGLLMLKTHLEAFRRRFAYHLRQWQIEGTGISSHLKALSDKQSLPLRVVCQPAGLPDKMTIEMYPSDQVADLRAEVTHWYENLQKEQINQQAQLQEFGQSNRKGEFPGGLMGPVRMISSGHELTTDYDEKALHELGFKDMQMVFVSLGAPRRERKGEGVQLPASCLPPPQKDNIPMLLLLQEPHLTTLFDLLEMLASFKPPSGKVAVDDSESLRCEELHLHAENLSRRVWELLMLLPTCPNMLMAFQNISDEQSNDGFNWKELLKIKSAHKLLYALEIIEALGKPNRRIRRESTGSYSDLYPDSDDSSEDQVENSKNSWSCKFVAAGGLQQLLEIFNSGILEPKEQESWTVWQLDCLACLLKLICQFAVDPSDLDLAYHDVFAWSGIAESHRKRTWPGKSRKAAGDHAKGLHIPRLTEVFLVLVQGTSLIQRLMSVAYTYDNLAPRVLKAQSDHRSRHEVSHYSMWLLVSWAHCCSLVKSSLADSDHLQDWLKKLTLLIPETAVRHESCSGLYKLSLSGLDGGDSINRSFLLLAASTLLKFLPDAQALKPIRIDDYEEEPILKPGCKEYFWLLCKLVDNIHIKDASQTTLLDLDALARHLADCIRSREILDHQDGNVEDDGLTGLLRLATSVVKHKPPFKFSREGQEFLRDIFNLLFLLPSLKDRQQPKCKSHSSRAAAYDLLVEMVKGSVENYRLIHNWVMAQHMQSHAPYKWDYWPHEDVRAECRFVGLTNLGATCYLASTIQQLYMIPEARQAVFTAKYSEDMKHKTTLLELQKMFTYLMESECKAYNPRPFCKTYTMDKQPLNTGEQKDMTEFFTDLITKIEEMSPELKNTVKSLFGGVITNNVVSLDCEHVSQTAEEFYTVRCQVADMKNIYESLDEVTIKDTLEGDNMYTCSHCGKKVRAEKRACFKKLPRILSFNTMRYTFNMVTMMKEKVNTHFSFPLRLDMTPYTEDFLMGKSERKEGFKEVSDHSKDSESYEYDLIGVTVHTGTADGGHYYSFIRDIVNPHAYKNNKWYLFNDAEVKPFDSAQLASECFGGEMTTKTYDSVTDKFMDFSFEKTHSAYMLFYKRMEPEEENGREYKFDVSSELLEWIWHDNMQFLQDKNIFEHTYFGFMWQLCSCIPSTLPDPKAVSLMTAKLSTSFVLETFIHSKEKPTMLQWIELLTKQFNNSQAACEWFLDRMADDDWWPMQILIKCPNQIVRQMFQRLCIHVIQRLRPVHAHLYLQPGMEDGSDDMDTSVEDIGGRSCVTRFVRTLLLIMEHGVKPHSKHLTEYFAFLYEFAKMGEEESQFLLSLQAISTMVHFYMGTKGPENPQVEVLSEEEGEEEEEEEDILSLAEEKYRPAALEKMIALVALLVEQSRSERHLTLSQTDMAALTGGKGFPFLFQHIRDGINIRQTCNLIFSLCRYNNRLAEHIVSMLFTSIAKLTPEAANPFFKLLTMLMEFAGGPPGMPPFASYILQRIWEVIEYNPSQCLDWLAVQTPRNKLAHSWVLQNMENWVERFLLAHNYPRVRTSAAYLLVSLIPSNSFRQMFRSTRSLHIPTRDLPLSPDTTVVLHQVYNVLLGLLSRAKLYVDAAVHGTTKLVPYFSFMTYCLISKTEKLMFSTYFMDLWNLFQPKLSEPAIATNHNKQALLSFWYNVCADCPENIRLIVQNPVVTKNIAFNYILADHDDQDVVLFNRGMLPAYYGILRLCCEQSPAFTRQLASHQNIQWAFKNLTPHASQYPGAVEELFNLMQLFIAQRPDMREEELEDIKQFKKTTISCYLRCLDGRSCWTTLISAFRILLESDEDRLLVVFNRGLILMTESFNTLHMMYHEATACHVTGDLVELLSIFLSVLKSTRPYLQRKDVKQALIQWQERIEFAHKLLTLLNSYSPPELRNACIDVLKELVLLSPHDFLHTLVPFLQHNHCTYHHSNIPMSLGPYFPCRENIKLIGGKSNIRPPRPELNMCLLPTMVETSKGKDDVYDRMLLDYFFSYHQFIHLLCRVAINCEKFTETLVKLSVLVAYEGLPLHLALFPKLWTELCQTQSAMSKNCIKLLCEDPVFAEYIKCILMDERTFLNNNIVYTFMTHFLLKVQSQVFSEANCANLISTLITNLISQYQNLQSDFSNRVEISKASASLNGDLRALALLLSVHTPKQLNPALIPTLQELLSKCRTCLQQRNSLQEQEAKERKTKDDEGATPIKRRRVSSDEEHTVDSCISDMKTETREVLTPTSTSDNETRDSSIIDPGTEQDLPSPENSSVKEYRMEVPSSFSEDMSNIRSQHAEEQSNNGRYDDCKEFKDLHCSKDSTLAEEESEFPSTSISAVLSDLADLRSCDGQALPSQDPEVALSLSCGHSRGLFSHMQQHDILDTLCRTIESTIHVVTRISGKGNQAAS

CC(O)CC1CCN(C(=O)CCl)CC1 (stereo not given)
inactive: USP34 -0.0285 | USP36 -0.326 | USP38 -0.143 | USP39 -0.0644 | USP4 -0.0429
